The record followed here is article PMC9911399, “Two distinct binding modes provide the RNA-binding protein RbFox with extraordinary sequence specificity”.

Where a chain is given by its changes, count along the chain named. The full ranking holds about 16,000 sequences; the median of “ka relative to ugcaugu” is about 0.0091, and the highest 2% start at about 0.032. The sample as a whole holds a higher share of the highest values than the screen did.

First the molecules themselves.
T1: RBFOX1 RRM (Homo sapiens, UniProt Q9NWB1 109-208)
T1 sequence: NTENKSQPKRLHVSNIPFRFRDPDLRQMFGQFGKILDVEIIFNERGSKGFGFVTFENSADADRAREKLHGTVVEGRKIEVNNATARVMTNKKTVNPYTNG

B1: UGACAAG (DNA:RNA)
RNA: GGGAGACCGGAAUUCAGAUUGUCCUGACAAGUUAAAUCCCGUCGUAGCCACCA
DNA 1: CAATCTGAATTCCGGTCTCCC
DNA 2: TGGTGGCTACGACGGGATT
B2: ACGCUGG (DNA:RNA)
RNA: B1 RNA with U25A, G26C, A27G, A29U, A30G
DNA 1: CAATCTGAATTCCGGTCTCCC
DNA 2: TGGTGGCTACGACGGGATT
B3: UGGCAAU (DNA:RNA)
RNA: B1 RNA with A27G, G31U
DNA 1: CAATCTGAATTCCGGTCTCCC
DNA 2: TGGTGGCTACGACGGGATT
B4: CACCCCG (DNA:RNA)
RNA: B1 RNA with U25C, G26A, A27C, A29C, A30C
DNA 1: CAATCTGAATTCCGGTCTCCC
DNA 2: TGGTGGCTACGACGGGATT
B5: CUUGCCC (DNA:RNA)
RNA: GGGAGACCGGAAUUCAGAUUGUCCCUUGCCCUUAAAUCCCGUCGUAGCCACCA
DNA 1: CAATCTGAATTCCGGTCTCCC
DNA 2: TGGTGGCTACGACGGGATT
B6: CAAUCGU (DNA:RNA)
RNA: B5 RNA with U26A, U27A, G28U, C30G, C31U
DNA 1: CAATCTGAATTCCGGTCTCCC
DNA 2: TGGTGGCTACGACGGGATT
B7: ACUUACA (DNA:RNA)
RNA: B5 RNA with C25A, U26C, G28U, C29A, C31A
DNA 1: CAATCTGAATTCCGGTCTCCC
DNA 2: TGGTGGCTACGACGGGATT
B8: CACUUGG (DNA:RNA)
RNA: B5 RNA with U26A, U27C, G28U, C29U, C30G, C31G
DNA 1: CAATCTGAATTCCGGTCTCCC
DNA 2: TGGTGGCTACGACGGGATT
B9: CGUCCGU (DNA:RNA)
RNA: B5 RNA with U26G, G28C, C30G, C31U
DNA 1: CAATCTGAATTCCGGTCTCCC
DNA 2: TGGTGGCTACGACGGGATT
B10: AGGAUUG (DNA:RNA)
RNA: B1 RNA with U25A, A27G, C28A, A29U, A30U
DNA 1: CAATCTGAATTCCGGTCTCCC
DNA 2: TGGTGGCTACGACGGGATT
B11: UCGAAUG (DNA:RNA)
RNA: B1 RNA with G26C, A27G, C28A, A30U
DNA 1: CAATCTGAATTCCGGTCTCCC
DNA 2: TGGTGGCTACGACGGGATT
B12: GUAAAUG (DNA:RNA)
RNA: B1 RNA with U25G, G26U, C28A, A30U
DNA 1: CAATCTGAATTCCGGTCTCCC
DNA 2: TGGTGGCTACGACGGGATT
B13: GUAAUGU (DNA:RNA)
RNA: B5 RNA with C25G, U27A, G28A, C29U, C30G, C31U
DNA 1: CAATCTGAATTCCGGTCTCCC
DNA 2: TGGTGGCTACGACGGGATT
B14: AGGAAUG (DNA:RNA)
RNA: B1 RNA with U25A, A27G, C28A, A30U
DNA 1: CAATCTGAATTCCGGTCTCCC
DNA 2: TGGTGGCTACGACGGGATT
B15: CGUAAUG (DNA:RNA)
RNA: B1 RNA with U25C, A27U, C28A, A30U
DNA 1: CAATCTGAATTCCGGTCTCCC
DNA 2: TGGTGGCTACGACGGGATT
B16: GGAAUGU (DNA:RNA)
RNA: B1 RNA with U25G, C28A, A29U, A30G, G31U
DNA 1: CAATCTGAATTCCGGTCTCCC
DNA 2: TGGTGGCTACGACGGGATT
B17: AGGAAUC (DNA:RNA)
RNA: B1 RNA with U25A, A27G, C28A, A30U, G31C
DNA 1: CAATCTGAATTCCGGTCTCCC
DNA 2: TGGTGGCTACGACGGGATT
B18: CGGAAUG (DNA:RNA)
RNA: B1 RNA with U25C, A27G, C28A, A30U
DNA 1: CAATCTGAATTCCGGTCTCCC
DNA 2: TGGTGGCTACGACGGGATT
B19: UCGAUUG (DNA:RNA)
RNA: B1 RNA with G26C, A27G, C28A, A29U, A30U
DNA 1: CAATCTGAATTCCGGTCTCCC
DNA 2: TGGTGGCTACGACGGGATT
B20: UCGAAUC (DNA:RNA)
RNA: B1 RNA with G26C, A27G, C28A, A30U, G31C
DNA 1: CAATCTGAATTCCGGTCTCCC
DNA 2: TGGTGGCTACGACGGGATT

For the assay, the target named is T1, RBFOX1 RRM. The experiment in a line: EMSA; HiTS-Eq, 1 nM pool, 10 min; buffer printed only for the single-RNA assays: 10 mM Tris pH 7.5, 150 mM NaCl, 3.4 mM EDTA, 0.001% NP-40, 30 C. Particulars: tags: His6 N-terminal (pET28a); label: 5' 32P. The method, boiled down:
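Purified wild-type or mutant RbFox RRM at increasing concentrations was equilibrated with 1 nM of 5′-radiolabelled RNA carrying 7 randomized nucleotides for 10 min in 50 µL. Unbound RNA was separated by 8% native PAGE and sequenced. Relative association constants came from read-count changes of each RNA species compared with the control reaction, normalised to the cognate motif.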
In general terms: In EMSA bound probe runs differently from free probe, usually more slowly.
For B1, the binding signal is 0.0143 KA relative to UGCAUGU.

On to B2, for which the binding signal is 0.0175 KA relative to UGCAUGU.

For the molecule B3, the binding signal was 0.0132 KA relative to UGCAUGU.

With B4, the binding signal was 0.002 KA relative to UGCAUGU.

Consider B5, for which the binding signal is 0.00752 KA relative to UGCAUGU.

For B6, the binding signal was 0.00595 KA relative to UGCAUGU.

For the molecule B7, the binding signal is 0.00166 KA relative to UGCAUGU.

With B8, the binding signal was 0.0107 KA relative to UGCAUGU.

As to B9, the binding signal is 0.0125 KA relative to UGCAUGU.

As to B10, the binding signal was 0.0293 KA relative to UGCAUGU.

Turning to B11, the binding signal is 0.0323 KA relative to UGCAUGU.

With B12, the binding signal was 0.00894 KA relative to UGCAUGU.

On to B13, for which the binding signal was 0.0122 KA relative to UGCAUGU.

Regarding B14, the binding signal was 0.0471 KA relative to UGCAUGU.

Regarding B15, the binding signal is 0.0127 KA relative to UGCAUGU.

B16: the binding signal is 0.0563 KA relative to UGCAUGU.

Regarding B17, the binding signal was 0.0141 KA relative to UGCAUGU.

Take B18: the binding signal was 0.0596 KA relative to UGCAUGU.

Turning to B19, the binding signal is 0.0206 KA relative to UGCAUGU.

In the case of B20, the binding signal was 0.0109 KA relative to UGCAUGU.
